Molecules are shown by their SMILES. Calls of active or inactive are those of the source. The rule behind the calls is not given here. Positions of bridges follow the written chain, without caps; N, C: chain ends. Non-standard residues stand in square brackets, D forms with d. Residues, ends and D or L forms follow the SMILES beside them. *: point of attachment. Octanoyl(6-Me) = CCC(C)CCCCC(=O)*; Dab = NCC[CH](N)C(=O)O

The subject of this assay is Aerobactin synthetase IucA (Klebsiella pneumoniae hvKP1). In words: Biochemical IucA enzyme inhibition primary screen of the Spectrum library (AID 1346200).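 Note: 100% = wells without compound and 0% = wells lacking enzyme.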 The conditions noted are these: malachite green pyrophosphate, A620, at 8 µM, active compounds read low.
For the compound `CCC(=O)OCC(=O)C1(OC(=O)CC)C(C)CC2C3CCC4=CC(=O)C=CC4(C)C3(Cl)C(O)CC21C` (stereo not drawn), the activity remaining is 119% (inactive).
Take `O=C1C=C(O)c2ccccc2C1=O`: the activity remaining is 123% (inactive).
As to `O=c1[nH]c2cc(Cl)c(Cl)cc2[nH]c1=O`, the activity remaining is 121% (inactive).
Regarding `COc1cc(O)cc(OC)c1OC`, the activity remaining was 104% (inactive).
For `C[C@@H]1CC2C3CCC4=CC(=O)C=C[C@]4(C)[C@@]3(F)[C@@H](O)C[C@]2(C)[C@@]1(O)C(=O)COP(=O)(O)O` (stereo partly drawn), the activity remaining was 114% (inactive).
Next, `CC(=O)O[C@@H]1CC2C(C)(C)CCC(=O)[C@]2(C)C2CC[C@@]3(C)[C@H](c4ccoc4)OC(=O)C4OC43[C@@]21C` (stereo partly drawn): 113% (inactive); `CCC(C)CCCCC(=O)NC(CCN)C(=O)NC(C(=O)NC(CCN)C(=O)NC1CCNC(=O)C(C(C)O)NC(=O)C(CCN)NC(=O)C(CCN)NC(=O)C(CC(C)C)NC(=O)C(Cc2ccccc2)NC(=O)C(CCN)NC1=O)C(C)O` (stereo not drawn) ({Octanoyl(6-Me)}-[Dab]T[Dab][Dab][Dab]FL[Dab][Dab]T; lactam 4-C; configuration not given here): 121% (inactive).
`CNCCc1ccccn1`: the activity remaining is 114% (inactive).
For the compound `O=C(O)c1cc(=O)c(O)c2c(O)c(O)c(O)cc2c1`, the activity remaining is 104% (inactive).
Consider `CCn1cc(C(=O)O)c(=O)c2cnc(N3CCCC3)nc21`, for which the activity remaining is 105% (inactive).
On to `CC(=O)c1ccc[nH]1`, for which the activity remaining is 98.2% (inactive).
Turning to `CC(=O)Oc1c(C)c(C)c2c(c1C)CCC(C)(CCCC(C)CCCC(C)CCCC(C)C)O2` (stereo not drawn), the activity remaining was 96.6% (inactive).
As for `C=C1CC[C@H](O)C/C1=C/C=C1\CCCC2(C)C1CCC2C(C)CCCC(C)C` (stereo partly drawn), the activity remaining was 113% (inactive).
